“And” between values parts separate entries of the source, which are not always exact repeats. Identical values can stand only once. The whole screen tested about 420,000 compounds, of which about 540 (0.13%) were called active. Cut-off read from the data, not from the text of the source: active = activity change below about -50%; inconclusive = mostly about -30% to -49%; inactive = weaker than that. Only a selection was taken, and actives are over-represented in it overall. The source holds several records for some structures; these can differ, active in one and inactive in another.

Phosphatidylinositol 4-kinase type 2-alpha (Homo sapiens), sequence (Q9BTU6 whole entry, looked up): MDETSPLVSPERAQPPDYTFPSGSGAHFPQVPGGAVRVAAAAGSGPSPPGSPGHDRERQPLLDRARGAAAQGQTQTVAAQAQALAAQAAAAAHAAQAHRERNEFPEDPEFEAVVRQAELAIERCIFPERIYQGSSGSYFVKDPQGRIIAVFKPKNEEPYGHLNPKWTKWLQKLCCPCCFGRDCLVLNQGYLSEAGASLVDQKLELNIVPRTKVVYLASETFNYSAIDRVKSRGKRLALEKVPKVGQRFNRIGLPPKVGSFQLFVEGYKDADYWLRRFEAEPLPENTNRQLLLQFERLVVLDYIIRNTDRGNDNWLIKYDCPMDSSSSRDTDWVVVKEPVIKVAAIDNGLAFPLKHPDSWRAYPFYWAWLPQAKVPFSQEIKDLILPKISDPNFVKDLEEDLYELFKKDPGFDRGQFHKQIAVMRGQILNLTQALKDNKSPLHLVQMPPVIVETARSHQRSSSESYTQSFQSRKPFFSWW

This assay concerns the target Phosphatidylinositol 4-kinase type 2-alpha (Homo sapiens) (UniProt Q9BTU6). Kind of assay: qHTS for small molecular inhibitors of PI4K2A.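 Note: -100% = wells without enzyme as full effect.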 The note with it: purified PI4K2A, ADP-Glo luminescence, 1 h; at 76.9 µM, stronger effect = lower value. In outline:
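In this quantitative HTS, ADP production by PI4K2A was quantified luminescently after 1 h at ambient temperature; 100 microM adenosine served as plate-quality control.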
Background: In qHTS, concentration-response curves come from the screen itself.
`CC1=C(C(=O)OCC(C)C)C(c2ccc(OCc3ccccc3)cc2)N2C(=O)CCSC2=N1` (centres undefined): the activity change, negative = inhibition is 5.39% (inactive).
Turning to `CCOC(=O)c1ccc(-c2ccc(/C=C(\C#N)C(=O)Nc3ccc(OCC)cc3)o2)cc1`, the activity change, negative = inhibition is -0.67% (inactive).
With `COc1ccc(CCNC(=O)CCCn2c(=O)c3ccccc3n(Cc3ccc(F)cc3Cl)c2=O)cc1OC` the figure was 1.26% (inactive).
As to `CCCCNC(=O)c1ccc2c(c1)NC(=O)C(C(C)C)N2` (centres undefined), the activity change, negative = inhibition was -1.85% (inactive).
Consider `Nc1ncnc2c1cnn2C1CC(O)C(CO)O1` (centres undefined), for which the activity change, negative = inhibition was -25.1% (inactive).
Take `CCNC(=O)c1cnn(-c2ccccc2)c1-c1ccccc1`: the activity change, negative = inhibition was 2.38% (inactive).
Regarding `CC1CC2C3CCC4=CC(=O)C=C[C@]4(C)[C@@]3(F)[C@@H](O)C[C@]2(C)[C@@]1(O)C(=O)CO` (some centres undefined), the activity change, negative = inhibition is 2.22% (inactive).
With `O=C(OCC(O)CO)c1ccccc1Nc1ccnc2c(C(F)(F)F)cccc12` (centres undefined) the figure was 0.766% (inactive); with `COC(=O)c1cc(NC(=O)CCS(=O)(=O)c2cc(Br)cc3c2N(C(=O)C2CC2)CC3)cc(C(=O)OC)c1`, 1.45% (inactive); with `COc1cccc(-c2cc(C(=O)Nc3ccc(C)cc3)[nH]n2)c1`, -3.12% (inactive).
With `CCOc1ccc(NC(=O)Cn2c(C)ccc(C#N)c2=O)cc1`, the activity change, negative = inhibition was 1.57% (inactive).
With `COc1cccc(NC(=O)CN2C(=O)c3ccccc3Sc3ncccc32)c1` the figure was 0.541% (inactive); with `CS(=O)(=O)N1CCc2cc(C(=O)Nc3ccccc3)ccc21`, -7.3% (inactive); with `Cc1n[nH]c(=O)nc1N/N=C/c1cccs1`, -51.8% (active).
Turning to `Cc1cc2oc(C(=O)N(Cc3ccc(Cl)cc3)Cc3ccco3)c(C)c2cc1Cl`, the activity change, negative = inhibition was -5.36% (inactive).
For `CNC(=O)c1ccc(-c2nc(CN3CCc4ccccc43)c(C)o2)cc1`, the activity change, negative = inhibition is 2.42% (inactive).
Regarding `COc1ccc(Nc2ncc(C(=O)Nc3cc(C)ccc3OC)c3ccccc23)cc1`, the activity change, negative = inhibition is 2.21% (inactive).
With `O=C(NC1CC(=O)N(c2ccccc2)C1)c1ccco1` (centres undefined), the activity change, negative = inhibition was -1.35% (inactive).
Turning to `Nc1ccc2c3c(cccc13)C(=O)NC2=O`, the activity change, negative = inhibition was -1.25% (inactive).
For the compound `Nc1[nH][nH]c(=O)c1N=Nc1ccc2c(c1)OCO2`, the activity change, negative = inhibition is -6.7% (inactive).
In the case of `COc1cccc(C(=O)Nc2ccc(N3CCCC3)cc2)c1` it was -68.3% (active).
As to `O=C(Cn1ccc(=O)[nH]c1=O)Nc1ccc(C(=O)O)c(O)c1`, the activity change, negative = inhibition is -9.18% (inactive).
Turning to `CCCCOCCOC(=O)c1cccnc1`, the activity change, negative = inhibition was 0.377% (inactive).
On to `Cc1[nH][nH]c(=O)c1C(c1ccc(-c2ccc(Cl)cc2)o1)c1c(C)[nH][nH]c1=O`, for which the activity change, negative = inhibition was -14% (inactive).
In the case of `COCCCN1CCC(NC(=O)c2cc(Cl)c(N)c3c2OCC3)CC1` it was -0.718% (inactive); in that of `O=C(O)c1ccc(-n2cccc2)cc1O`, 1.97% (inactive); in that of `CCOc1ccc(NC(=O)Cn2cc(C(=O)c3ccc(C)cc3)c(=O)c3cc4c(cc32)OCCO4)cc1`, -5.72% (inactive).
Consider `Oc1ccc(Cn2cc[nH]c2=S)cc1`, for which the activity change, negative = inhibition is 2.19% (inactive).
With `CCOc1ccc(NC(=O)Cn2c(=O)n(CCCC(=O)NCc3ccc4c(c3)OCO4)c(=O)c3ccccc32)cc1`, the activity change, negative = inhibition was -1.29% (inactive).
Consider `Cc1[nH][nH]c(=O)c1C(c1ccc2c(c1)OCO2)c1c(C)[nH][nH]c1=O`, for which the activity change, negative = inhibition was -66.9% (active).
As to `CCOc1ccccc1NC(=O)CN1CCN(S(=O)(=O)c2ccc(Br)cc2)CC1`, the activity change, negative = inhibition was -3.13% (inactive).
Regarding `CCOc1ccccc1CNC(=O)C1CCCN(S(=O)(=O)c2ccc3c(ccn3C)c2)C1` (centres undefined), the activity change, negative = inhibition was 2.73% (inactive).
In the case of `Cc1ccc(C(=O)NCCSc2c(C)[nH]c3ccccc23)cc1C` it was -0.18% (inactive); in that of `CCOc1ccccc1NC(=O)Cn1c(=O)n(-c2cccc(C)c2)c(=O)c2c1c1cc(OC)ccc1n2C`, 5.68% (inactive); in that of `COc1ccc(C(=O)Nc2ccccc2C(=O)N/N=C/c2ccc(O)c(OC)c2)cc1`, -68.9% (active).
In the case of `COc1ccc(OCCn2cc(C(=O)C3CCCCC3)c3ccccc32)cc1` it was -0.826% (inactive).
As to `Cc1ccc(C(=O)Nc2ccccc2F)cc1S(=O)(=O)N1CCOCC1`, the activity change, negative = inhibition is -6.24% (inactive).
`Cc1nonc1C(=O)N/N=C/c1ccc(O)cc1`: the activity change, negative = inhibition is -107% (active).
Regarding `Cc1ccc2ncc(C(=O)Nc3ccc(OC(F)(F)F)cc3)c(=O)n2c1`, the activity change, negative = inhibition was -0.27% (inactive).
For `CC1(C)OC[C@@H](COC(=O)CCc2ccc(OC[C@@H](O)CNCCNC(=O)N3CCOCC3)cc2)O1`, the activity change, negative = inhibition is 2.53% (inactive).
Regarding `COC(=O)c1nc(Cl)c(Cl)nc1N`, the activity change, negative = inhibition was 2.02% (inactive).
`CCc1ccccc1NC(=O)c1ccc(F)c(S(=O)(=O)NC2CCCCCC2)c1`: the activity change, negative = inhibition was 3.89% (inactive).
With `O=C(OCCN1CCOCC1)c1cccnc1Nc1cccc(C(F)(F)F)c1` the figure was 1.58% (inactive); with `CCCCN(C)CCCNC(=O)CN1N=C(c2ccc(OC)cc2)CCC1=O`, -1.59% (inactive).
With `Cc1cc(C)c(NC(=O)CN2C(=O)c3cccnc3Oc3ccc(Cl)cc32)c(C)c1`, the activity change, negative = inhibition is -3.1% (inactive).
With `Nc1c(C(=O)O)cnn1-c1ccccc1` the figure was -60.3% (active); with `COc1ccc2c(c1)c(C(=O)N/N=C/c1cccs1)c(C)n2C`, -1.53% (inactive); with `CCc1ccc(NC(=O)c2cnc3c(-c4ccccc4)c(C)nn3c2C)cc1`, 0.0021% (inactive).
With `CO[C@H]1C=CO[C@@]2(C)Oc3c(C)c(O)c4c(O)c(c(/C=N/N5CCN(C)CC5)c(O)c4c3C2=O)NC(=O)/C(C)=C\C=C[C@H](C)[C@H](O)[C@@H](C)[C@@H](O)[C@@H](C)[C@H](OC(C)=O)[C@@H]1C`, the activity change, negative = inhibition was -8.76% (inactive).
As to `CC1=NN(c2ccc(Cl)c(C(=O)O)c2)C(=O)/C1=C/c1ccc(-c2ccccc2[N+](=O)[O-])o1`, the activity change, negative = inhibition is -58.6% (active).
For the compound `O=C(Nc1ccc(C(=O)O)c(O)c1)c1ccccc1`, the activity change, negative = inhibition is -14.9% (inactive) and -50.4% (active).
On to `c1ccc(Cc2c(-c3ccco3)nc3c4ccccc4ccn23)cc1`, for which the activity change, negative = inhibition is -13.4% (inactive).
Take `O=C(Nc1ccccc1)c1ccc2c(c1)OCCCO2`: the activity change, negative = inhibition is -52.6% (active).
Take `CN(C)c1cccc(C(=O)Nc2nc3ccc(S(=O)(=O)NC(C)(C)C)cc3s2)c1`: the activity change, negative = inhibition was 0.225% (inactive).
With `O=C(c1ccc2c(c1)N(Cc1ccccc1)C(=O)c1ccccc1S2(=O)=O)N1CCC(Cc2ccccc2)CC1` the figure was -3.09% (inactive).
With `CC(C)c1ccc(C2CC(=O)N3CN(C4CCCCC4)CSC3=C2C#N)cc1` (centres undefined) the figure was -15.6% (inactive); with `C=CC1(C)CC(=O)C2(O)C(C)(O1)C(OC(C)=O)C(O)C1C(C)(C)CCC(O)C12C` (centres undefined), -8.1% (inactive).
`CN1CC[C@H](c2c(O)cc(O)c3c(=O)cc(-c4ccccc4Cl)oc23)[C@H](O)C1`: the activity change, negative = inhibition is -3.75% (inactive).
Take `O=c1nc(N/N=C/c2ccco2)cn[nH]1`: the activity change, negative = inhibition was -22.5% (inactive).
As to `COC(=O)/C=C(/C)N`, the activity change, negative = inhibition was -1.85% (inactive).
Take `COc1ccc(-c2onc(C)c2C)cc1S(=O)(=O)NCCc1ccccc1`: the activity change, negative = inhibition was 0.384% (inactive).
`CC1(C)S[C@@H]2[C@H](N=CN3CCCCCC3)C(=O)N2[C@H]1C(=O)O`: the activity change, negative = inhibition was -3.84% (inactive).
Regarding `Cc1ccc(S(=O)(=O)c2cn(Cc3ccccc3)c3cc(N4CCCC4)c(F)cc3c2=O)c(C)c1`, the activity change, negative = inhibition is 2.36% (inactive).
Consider `COc1cc(C(=O)OC2CCOC2=O)c([N+](=O)[O-])cc1OC` (centres undefined), for which the activity change, negative = inhibition is 0.815% (inactive).
For `COc1ccc(-c2cc(=O)oc3cc(OC(C)C(=O)NCC4CCC(C(=O)O)CC4)ccc23)cc1` (centres undefined), the activity change, negative = inhibition is -0.472% (inactive).
For `COc1cc(C(=O)Nc2ccc(-n3c(C)nc4ccccc4c3=O)cc2)cc(OC)c1OC`, the activity change, negative = inhibition is 6.04% (inactive).
Regarding `O=C(OC1CCOC1=O)c1ccc(-c2nc3ccccc3s2)s1` (centres undefined), the activity change, negative = inhibition is -52.4% (active).
With `N#CCCN(C(=O)COC(=O)c1ccc2c(c1)OCCO2)c1ccccc1`, the activity change, negative = inhibition is 3.66% (inactive).
For `CO[C@]1(NC(=O)CSC(F)F)C(=O)N2C(C(=O)O)=C(CSc3nnnn3CCO)CO[C@H]21`, the activity change, negative = inhibition was -0.764% (inactive).
In the case of `Cc1ccc(Cc2c(-c3ccco3)nc3ccc(Cl)cn23)cc1`, the activity change, negative = inhibition was -30% (inactive).
With `CN(Cc1ccccc1)C(=O)c1cn(C)c2ccc(S(=O)(=O)N(C)C3CCCCC3)cc2c1=O` the figure was 2.24% (inactive); with `CCCCCn1c(=O)[nH]c2cc(C(=O)NCCN(C)CCCC)ccc2c1=O`, 3.6% (inactive).
Consider `CCc1ccc(NC(=O)c2cc(S(=O)(=O)NC3CCCCCC3)ccc2F)cc1`, for which the activity change, negative = inhibition is 1.04% (inactive).
`O=C(OCc1ccccc1)c1ccc(O)cc1`: the activity change, negative = inhibition was -0.636% (inactive).
With `CCc1ccccc1NC(=O)Cc1ccc(NC(=O)N2CCCCc3ccccc32)cc1`, the activity change, negative = inhibition was -0.392% (inactive).
Take `Cc1cc(NS(=O)(=O)c2ccc3oc(=O)c4ncn(C)c4c3c2)ccc1Br`: the activity change, negative = inhibition was 3.97% (inactive).
For the compound `CCCn1ccc2c(OCC(=O)NCc3ccc(F)cc3)cccc2c1=O`, the activity change, negative = inhibition was 1.12% (inactive).
On to `CCCCOc1ccc(C(=O)Nc2cccc(-c3nc4ccccc4o3)c2C)cc1`, for which the activity change, negative = inhibition is -4.4% (inactive).
With `COc1ccc(OC)c(NC(=O)CSc2nc3ccccc3nc2N2CCCCC2)c1` the figure was 3.46% (inactive); with `O=C(Nc1ccc(Br)cc1)c1ccc(Br)c(S(=O)(=O)NCc2ccccc2)c1`, -0.252% (inactive).
For the compound `O=C(NCc1ccc(F)cc1)c1ccc(Cn2c(SCc3ccc(F)cc3)nc3cccnc32)cc1`, the activity change, negative = inhibition is -1.71% (inactive).
Consider `Cc1ccc2oc(=O)c3cnn(CC(=O)NCc4ccccc4Cl)c3c2c1`, for which the activity change, negative = inhibition was 2.09% (inactive).
On to `COc1cc(OC)c(OC)cc1/C=C/c1nc2cc3ccccc3cc2c(=O)n1-c1ccc(F)c(Cl)c1`, for which the activity change, negative = inhibition is 1.51% (inactive).
As to `CCC1=Nc2cc(C(=O)NCC(C)c3ccccc3)ccc2Sc2ccc(C)cc21` (centres undefined), the activity change, negative = inhibition is -0.814% (inactive).
With `COc1ccc(-c2cn3c(n2)sc2cc(C(=O)Nc4ccccc4F)ccc23)cc1` the figure was -4.68% (inactive); with `CCCC(=O)Nc1cc(C(=O)NCc2ccc(OC)cc2)ccc1S(=O)(=O)c1ccc(Cl)cc1`, 1.05% (inactive).
For `CCOc1ccc(NC(=O)c2ccc(NC(=O)COC(=O)c3ccc(NC(=O)CC#N)cc3)cc2)cc1`, the activity change, negative = inhibition was -84.7% (active).
In the case of `O=c1cc(-c2ccccc2)[nH]c2nc(Cl)ccc12` it was 3.68% (inactive); in that of `CSc1ccccc1-c1nnc(NC(=O)c2ccc3c(c2)OCCO3)o1`, 3.71% (inactive).
